The values that follow come from PubChem BioAssay AID440 (NMMLSC, 2006).

Hit rate of the full screen: of about 24,000 compounds, about 180 (0.75%) were called active. This excerpt belongs to a sample that is enriched for actives. Unmarked numbers belong to inactive results. No stated cut-off is given here; in the data, active means inhibition above about 30%; inconclusive means no clear call, values can overlap the other calls; inactive means below that.

The term inhibition denotes the drop in the measured response relative to a control, in per cent.

The target in this assay is fMet-Leu-Phe receptor (Homo sapiens) (UniProt P21462). Nature of the assay: small molecules displacing FPR fluorescent ligand – cell-based, FPRL1 counter-screen, flow cytometry, primary screen (AID 440).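 Further: 0% = buffer wells and 100% = receptor blocker peptide wells.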 Conditions: FPR-expressing cells, fluorescent ligand binding, hits give high values, concentration not given here.
Chain of fMet-Leu-Phe receptor (Homo sapiens) (P21462 whole entry, looked up): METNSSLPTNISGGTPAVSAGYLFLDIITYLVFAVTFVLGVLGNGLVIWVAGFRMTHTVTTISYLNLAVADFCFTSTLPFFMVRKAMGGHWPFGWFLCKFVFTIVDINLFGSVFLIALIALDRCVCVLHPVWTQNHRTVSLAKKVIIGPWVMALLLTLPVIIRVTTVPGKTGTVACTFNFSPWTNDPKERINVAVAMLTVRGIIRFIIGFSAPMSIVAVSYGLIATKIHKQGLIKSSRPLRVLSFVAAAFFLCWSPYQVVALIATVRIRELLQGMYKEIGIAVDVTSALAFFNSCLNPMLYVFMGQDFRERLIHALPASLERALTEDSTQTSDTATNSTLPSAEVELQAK
For `CC1=C(C(=O)OCc2ccccc2)C(c2ccco2)n2ncnc2N1` (stereo not given), the inhibition was -4.9%.

Consider `O=C(C1CCN(S(=O)(=O)c2cccs2)CC1)N1CCCCCC1`, for which the inhibition is 2.5%. For `CCN1CCN(Cc2c(O)ccc3c(=O)c(-c4ccc(OC)c(OC)c4)c(C(F)(F)F)oc23)CC1`, the inhibition was -8.1%.

`Cn1c(C(=O)N2CCC(C(N)=O)CC2)cc2c(=O)n(C)c3ccccc3c21`: the inhibition is -1%. Then `COc1ccc(Cn2nnc3c(=O)[nH]c(C4CCN(C(=O)c5ccccc5Cl)CC4)nc32)cc1`, with -0.8%. Then `COc1cc(C2C(C(=O)c3ccc(C)o3)=C(O)C(=O)N2Cc2cccnc2)ccc1O` (stereo not given), with 40.6% (active); and `CSc1sc(C)cc1C1C(C#N)=C(N)N(c2cccnc2)C2=C1C(=O)CCC2` (stereo not given), with 4.3%.

Turning to `C=CCn1c(SCC(=O)NC23CC4CC(CC(C4)C2)C3)nc(O)cc1=O`, the inhibition is 3.3%.

Consider `CC(=O)Nc1cc(C(=O)O)ccc1S(=O)(=O)c1ccc(Cl)cc1`, for which the inhibition was -2.3%.

As for `CCOC(=O)Cn1c(N)c(C(=O)OC)sc1=S`, the inhibition was 1.5%. Take `O=C(NCc1ccco1)C1CCCN(S(=O)(=O)c2cccc3nonc23)C1` (stereo not given): the inhibition was -5.3%. Turning to `CCOc1cccc(-c2nnc3sc(COc4ccc(OC)cc4)nn23)c1`, the inhibition is -4.8%. For `CCOC(=O)c1nnn(-c2nc(OC)nc(N(C)C)n2)c1-c1ccccc1`, the inhibition is -0.2%. For `CC1(C)C(=O)Nc2ccccc2N1C(=O)COC(=O)Cn1cnc2ccccc2c1=O`, the inhibition was -1.5%. Then `COC(=O)Nc1ccc(S(=O)(=O)N(C)CC(F)(F)C(F)F)cc1`, with 1%; and `CCOc1ccccc1C(=O)NCCCn1ccnc1`, with -3.4%; and `O=C(C1=C(O)C(=O)N(Cc2ccccc2)C1c1cccnc1)c1ccco1` (stereo not given), with 36% (active). Then `COc1ccc(CCNC(=O)C2CCN(c3nn4c(=O)cc(C)nc4s3)CC2)cc1OC`, with -2.7%; and `Cc1ccc2nc(NC(=O)C3CCN(S(=O)(=O)c4ccc5c(c4)oc(=O)n5C)CC3)sc2c1`, with -18.8%. Turning to `CCOC(=O)c1c(C)c(C(=O)NCCc2ccc(S(N)(=O)=O)cc2)c(C)n1CC`, the inhibition was -11.9%. Turning to `Cc1cccc(N2C(=O)SC(N(CC(=O)O)c3cccc(C)c3)C2=O)c1` (stereo not given), the inhibition is 76.8% (active). On to `Cc1nc2ccc(S(=O)(=O)NCC(=O)NCCN3CCCCC3C)cc2s1` (stereo not given), for which the inhibition is -4.2%.

With `CCCOc1ccc(/C(O)=C2/C(=O)C(=O)N(CCN(C)C)C2c2ccc(OC)c(OC)c2)cc1` (stereo not given), the inhibition is -5%. `COc1ccc(-c2ccc(Nc3ccc(S(=O)(=O)N4CCCC4)cc3)nn2)cc1OC`: the inhibition is -6.4%. Then `CN(C)S(=O)(=O)c1ccc(Oc2ccc(S(=O)(=O)N(C)C)cc2)cc1`, with -1.8%.

Consider `COc1cc(C2C(C(=O)c3ccc(C)o3)=C(O)C(=O)N2CCc2ccccc2)ccc1O` (stereo not given), for which the inhibition was 69.9% (active). Turning to `Cc1ccc2cccc(O)c2[n+]1[O-]`, the inhibition was 0.7%. Then `O=C1C(=O)N(CCN2CCOCC2)C(c2ccccn2)/C1=C(/O)c1ccc(Cl)cc1` (stereo not given), with 13.6%. Take `CC(=O)c1cccc(S(=O)(=O)N2CCC(n3nnc4cc(F)ccc43)CC2)c1`: the inhibition is 9.5%. Consider `S=C1SCN(CCN2CCOCC2)CN1Cc1ccccc1`, for which the inhibition was -1.1%.

As to `CC1Cc2cc(/C(O)=C3\C(=O)C(=O)N(CCN4CCOCC4)C3c3ccccc3F)ccc2O1` (stereo not given), the inhibition was 18.6%. The figure for `O=C(CSc1nnc(Cn2cnc3ccccc32)o1)c1ccccc1` is 1.9%; for `CCOC(=O)c1ccc(-n2c(C)nc3c(cnn3-c3ccccc3C)c2=O)cc1` it is -9.5%.

On to `CCn1ncc(Br)c1C(=O)Nc1cc(C)ccc1F`, for which the inhibition is 0.8%. Turning to `CCOc1ccc(NC(=O)CCS(=O)(=O)c2cccc3nsnc23)cc1`, the inhibition is 7.6%.

Turning to `CCOc1ccc(CCNC(=O)C2CCN(c3ccc(N4CCOCC4)nn3)CC2)cc1OCC`, the inhibition is -8.8%. The figure for `O=C(NCCCN1CCN(C2CCCCC2)CC1)Nc1ccccc1C(F)(F)F` is 1.3%; for `O=C(Nc1ccc(Cl)cn1)Nc1cccs1` it is -2.2%. For the molecule `Cc1ccc(NC(=O)c2nc[nH]c2C(=O)N2CCCCC2)c(C(=O)c2ccccc2)c1`, the inhibition is -3.6%. The figure for `CCC(C)(C(=O)NC1CCCC1)N(C(=O)CNC(C)=O)c1ccc(C)cc1` (stereo not given) is 5.8%; for `COc1ccc2c(CC(=O)Nc3nnc(C4CC4)s3)coc2c1` it is -3.4%. Consider `CN(C)CCCNC(=O)c1ccc2[nH]c3ccccc3c2c1`, for which the inhibition is 3.7%. On to `O=C(CN1CCN(c2ncc(C(F)(F)F)cc2Cl)CC1)Nc1ccc2c(c1)OCO2`, for which the inhibition is -4.3%.

On to `CCOC(=O)c1ccn(-c2nc(-c3ccco3)cc(C(F)(F)F)n2)n1`, for which the inhibition is 5.4%. Turning to `COc1cc(C2C(C(=O)Nc3ccccc3OC)=C(C)Nc3ncnn32)ccc1O` (stereo not given), the inhibition is -6.4%. For `CCOC(=O)N1CCC(NC(=O)Cn2cc3c(n2)CCCCC3)CC1`, the inhibition was 0%. The figure for `Cc1cc(C)cc(N(CC(=O)NCC2CCCO2)S(=O)(=O)c2c(C)noc2C)c1` (stereo not given) is 3.2%. Take `N#CCCN1CCN(S(=O)(=O)c2ccc(S(=O)(=O)NC3CC3)cc2)CC1`: the inhibition is -1.2%. As for `COc1cc(C2C(C(=O)Nc3ccc(F)cc3)=C(C)Nc3nc(CCCO)nn32)cc(OC)c1OC` (stereo not given), the inhibition was -4.8%. For the molecule `O=C(Cn1nnc(-c2ccc(CN3CCOCC3)cc2)n1)NC1CCCCC1`, the inhibition is 5.2%. Take `Cc1nc(C)c(C(=O)Nc2ccc(C)c(F)c2)o1`: the inhibition was -4.6%.

`COc1ccc(C2CC(c3ccc(Cl)cc3Cl)Nc3nc(N)nn32)cc1OC` (stereo not given): the inhibition is 6.7%. Turning to `CC(C)OC(=O)c1cc(NC(=O)C2C3CCC(O3)C2C(=O)O)cc(C(=O)OC(C)C)c1` (stereo not given), the inhibition was 39.8% (active). Then `O=C(Nc1ccccc1C(=O)N1CCOCC1)C1CCC(=O)N1C1CCCC1` (stereo not given), with -0.6%; and `CCCOc1ccc(C2C(C(=O)c3ccc(C)o3)=C(O)C(=O)N2CCCn2ccnc2)cc1` (stereo not given), with 52.8% (active); and `O=C(Cn1nc(Cc2cccnc2)c2ccccc2c1=O)NCC1CCCO1` (stereo not given), with 0.4%. `COc1cccc(-n2cc(C(=O)O)c3ccccc3c2=O)c1`: the inhibition was -2.1%. Turning to `O=C(CN1C(=O)C2C3C=CC(C3)C2C1=O)NCC1COc2ccccc2O1` (stereo not given), the inhibition was -0.7%. The figure for `COc1cccc(N2C(=O)CC(N3CCN(S(=O)(=O)c4ccccc4)CC3)C2=O)c1` (stereo not given) is -0.8%; for `Cc1cc(Nc2ccc(Br)cc2F)n2ncnc2n1` it is -4.7%.
